Screens deposited in PubChem by The Scripps Research Institute Molecular Screening Center.
Compounds with a hit are over-represented: about 3.5% of the library has one in this group of screens.
TEAD-YAP inh: TEAD-YAP interaction inhibition; HEK-TIYL cells, TEAD-Gal4/YAP UAS-luciferase luminescence; inhibition, % at 9.12 µM; 1.4% of 640,000 active; in the data active = inhibition above about 32%;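 also: 0% = median of test compound wells and 100% = reference inhibitor wells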
MITF inh: human MITF inhibition, primary screen. AlphaScreen MITF homodimerization, bead proximity signal. 0.91% of 650,000 active. O75030. inhibition, % at 2.6 µM; in the data active = inhibition above about 50%;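 also: 0% = vehicle wells with protein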
GPR151 activ: activators of human GPR151; 1% of 650,000 active; PathHunter beta-arrestin GPR151 cells, luminescence; activation, % at 11.2 µM; Q8TDV0; in the data active = activation above about 4.9%;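 also: 0% = median of compound wells and 100% = cells with positive control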
FBW7 act: activators of human E3 ligase FBW7 | Q969H0 | AlphaScreen FBW7–phospho-cyclin E peptide binding, activator screen | normalized activity (activation), % at 26.1 µM | 0.13% of 650,000 active; in the data active = normalized activity above about 1.9%;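 also: purified mutant Fbw7 with reduced substrate affinity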
GPR151 conf act: confirmation of human GPR151 activators; shares compounds with GPR151 activ; GPR151 PathHunter beta-arrestin cells, luminescence, 90 min; % of EA-reagent control over plate median; activation, % at 11.2 µM; 6,700 tested, under 10 active;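 active = mean percent activation across replicates above the confirmation screen cutoff of 4.91%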
GPR119 ag: counter-screen for GPR151 activators: effect on human GPR119 | AID 1508611 | activation, % at 11.2 µM | 0.3% of 6,700 active | shares compounds with GPR151 activ | GPR119 PathHunter beta-arrestin cells, luminescence, 90 min; 0 = compound-well median, 100 = enzyme-acceptor control;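 active = mean percent activation in the counterscreen above 29.09%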;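 also: counterscreen on off-target GPR119 to flag nonselective hits from the GPR151 activator screen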
Target sequence (Q8TDV5 whole entry, looked up): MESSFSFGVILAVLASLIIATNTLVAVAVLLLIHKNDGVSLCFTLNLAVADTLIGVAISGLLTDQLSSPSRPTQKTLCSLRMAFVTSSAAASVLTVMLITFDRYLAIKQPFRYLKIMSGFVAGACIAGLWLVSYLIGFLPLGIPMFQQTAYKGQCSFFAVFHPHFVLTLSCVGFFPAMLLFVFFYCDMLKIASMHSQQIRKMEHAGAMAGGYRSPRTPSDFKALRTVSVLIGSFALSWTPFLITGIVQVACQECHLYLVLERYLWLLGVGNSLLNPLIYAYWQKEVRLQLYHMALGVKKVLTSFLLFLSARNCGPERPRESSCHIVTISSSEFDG
Starred values were filed as active, the others as inactive; . = no result given; ! = a repeat was not active.

SMILES	TEAD-YAP inh	MITF inh	GPR151 activ	FBW7 act	GPR151 conf act	GPR119 ag
COc1ccccc1C(=O)Nc1cccc(-c2cn3cccc(C)c3n2)c1	-15	6	0	0	.	.
Nc1nc(SCc2nc(-c3ccccc3)no2)[nH]c(=O)c1-c1ccccc1	1	-2	6.0*	0	-2	-16
CC(C)c1nc2ccccc2c2nn(CC(=O)N3CCN(C(=O)c4ccco4)CC3)c(=O)n12	10	-7	15*	0	0	4
CCCCOc1ccc(C(=O)N/C(=C/c2ccc(Cl)cc2)C(N)=O)cc1	12	-9	9.8*	0	-1	5
O=C1NC(=O)C(=Cc2ccc(OCc3ccccc3)c(C(=O)O)c2)C(=O)N1	7	11	5.6*	-1	0	-1
Cc1sc(NC(=O)c2ccc(N3CCCCC3)c([N+](=O)[O-])c2)c(C#N)c1C	-2	13	13*	0	1	-12
O=C1NC(=O)N(c2ccc(OCc3ccccc3)cc2)C(=O)/C1=C/c1ccc(O)cc1	-3	-7	0	0	.	.
O=C1OC(c2ccc(F)cc2)=N/C1=C\c1ccc(-c2ccc(I)cc2)o1	-1	-1	6.0*	0	0	-1
CC(=O)OCN1C(=O)N(COC(C)=O)C2C1N(COC(C)=O)C(=O)N2COC(C)=O (centres undefined)	0	-11	0	0	.	.
CSc1cccc(CN[C@H]2C[C@H]3C(=O)N4CCC[C@H]4C(=O)N3C2)c1	-12	-4	0	0	.	.
COc1nc2ccc(Br)cc2cc1[C@@H](c1ccccc1)[C@@](O)(CCN(C)C)c1cccc2ccccc12	.	.	7.5*	.	0	2
COc1cccc(/C=N/NC(=O)c2[nH]nc(-c3ccccc3)c2C)c1O	10	25	7.6*	0	0	-13
Cc1cc(OCc2ccccc2)nc(N2CCOCC2)n1	-4	-5	1	0	.	.
O=C(NCc1cccc(Cl)c1)Nc1cccs1	-4	3	4	0	.	.
Cc1ccn2c(C(=O)Nc3ccc(Cl)cc3)c(C)nc2c1	-7	15	5.5*	0	1	3
NC1=NC2(CCCC2)N=C(Nc2cccc3ccccc23)N1	-6	-2	-1	0	.	.
COc1ccc(C(=O)COC(=O)c2ccc(SC)cc2OC)c(OC)c1	-3	-4	-1	0	.	.
O=C(O)CCC(=O)N(C1CC1)C1CCN(CCc2ccccc2)CC1	0	6	0	0	.	.
C=CCOC(=O)C1=C(C)N2CCSC2=C(C#N)C1c1ccco1 (centres undefined)	-12	6	5.1*	0	2	7
COCCCNCCOCCOc1c(C)cc(C)cc1C	6	38	0	0	.	.
Cc1cc(C)c(C#N)c(SC/C=C/c2ccccc2)n1	-2	4	7.0*	0	-1	-10
C[C@H]1NC(=O)[C@@H]2C[C@H](NCc3cccc4cccnc34)CN2C1=O	4	12	8.6*	0	0	11
CCOC(=O)c1ccc(NC(=O)CSc2nc3ccccc3c(=O)n2CCCC(=O)NCC2CCCO2)cc1 (centres undefined)	21	-2	1	0	.	.
O=C(c1cccnc1)N1CCN(Cc2ccccc2Br)CC1	-5	40	1	0	.	.
Cc1ccc(/C=N/Nc2nncc(-c3ccccc3)n2)o1	-42	-4	-1	-1	.	.
SMILES	TEAD-YAP inh	MITF inh	GPR151 activ	FBW7 act	GPR151 conf act	GPR119 ag
N#C/C(=C\c1cccc([N+](=O)[O-])c1)C(N)=O	-3	2	5.7*	0	0	3
CCC(C)n1c(=N)c(C(=O)NC2CCCCC2)cc2c(=O)n3cccc(C)c3nc21 (centres undefined)	5	6	5.2*	0	0	-6
Clc1ccccc1C(c1ccccc1)(c1ccccc1)n1ccnc1	0	-14	6.9*!	0	2	-12
COc1ccc(CCNc2nc(NC3CCC(O)CC3)nc3c2ncn3Cc2ccc(C(F)(F)F)cc2)cc1 (centres undefined)	36*	-13	5.9*	0	0	37*
CCN(CC)CCNCC(=O)N1CCCc2ccccc21	5	20	8.3*	0	0	0
CC1CCCCC1NC(=O)Cn1nc(-c2ccc(Cl)cc2)ccc1=O (centres undefined)	4	4	5.6*	0	1	-4
COc1ccc2cc3c(N)nn(C(=O)c4cccc(Cl)c4)c3nc2c1	-2	-2	-2	0	.	.
CC(=O)O[C@H]1CC[C@@]2(C)C(C[C@@H](OC(C)=O)[C@@]3(C)C4=CC(=O)O[C@@H](c5ccoc5)[C@]4(C)CCC23)C1(C)C (some centres undefined)	0	17	6.5*!	0	0	4
C/C(CC(=O)Nc1ccc2c(c1)OCCO2)=N\NC(=O)C(c1ccccc1)c1ccccc1	6	11	5.1*	0	0	-5
Cc1cc(S(=O)(=O)N2CCCC(CNC(=O)c3cc4ccccc4[nH]3)C2)c(C)s1 (centres undefined)	0	9	6.2*	0	0	-2
Nc1cccc(-c2cc(C(=O)NCc3nc4ccccc4[nH]3)ccn2)c1	-6	26	-3	0	.	.
COc1ccc(C2Nn3c(C)nnc3SC2C(=O)N2CCCC2)cc1Br (centres undefined)	6	10	5.1*	0	0	-5
COc1cc(OC)nc(Oc2cccc(C)c2/C=N/NC(=O)c2ccccn2)n1	-45	14	6.0*	0	-1	-11
O=C(CCC1(Cc2ccco2)CCC(=O)N1)NCc1cnn(-c2ccccc2)n1 (centres undefined)	1	-2	0	0	.	.
C#CCn1c(=NC(=O)CN2C(=O)CCC2=O)sc2c(C)cc(C)cc21	-3	3	7.2*	0	0	0
Cc1ccc(C)n1-c1ccc(C(=O)O)cc1	5	-11	0	-1	.	.
Cc1oc(-c2ccc(Cl)cc2)nc1CSCC(=O)N1CCCC1	-5	-8	0	0	.	.
CCOC(=O)c1c(NC(=O)c2ccc(S(=O)(=O)N3CC(C)CC(C)C3)cc2)sc2c1CCCC2 (centres undefined)	-7	-5	-1	0	.	.
Cc1cc(C)n(-c2cccc(CN(C)C(=O)Cn3nnnc3CN3CCC(C)CC3)c2)n1	4	2	5.7*	0	0	4
CC1=C(C(=O)OC2CCCCCCC2)C(c2ccccc2[N+](=O)[O-])CC(=O)N1 (centres undefined)	-1	5	5.3*	0	0	14
CCC1CCCCN1C(=O)CCN1C(=O)c2ccccc2C1=O (centres undefined)	-3	2	-2	0	.	.
CS/C(=N\S(=O)(=O)c1cccs1)Nc1cccc(SC)c1	2	-3	2	0	.	.
CCCc1cc(=O)[nH]c(SCC(=O)Nc2cc3c(cc2C(C)=O)OCO3)n1	-4	-7	6.3*	0	0	-4
COc1ccc2c(c1)N(C(=O)Nc1ccc(Cl)c(Cl)c1)C(C)(C)C=C2C	-7	1	0	0	.	.
Cc1ccc(C(=O)/C=C\N2CCCCC2)cc1	-6	14	5.2*	0	-3	-30
